# About 79,000 compounds went through this panel and 15% of them were active in at least one assay; those are over-represented in the sample as a whole. Values without a mark were called inactive. Activity calls are given as the source filed them. Rule as the data show it: active = growth inhibition above about 70%; inactive = the rest.
# Columns and labels:
# [1] = NCI Yeast Anticancer Drug Screen. Data for the rad52 strain (AID 147);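 also: 0% = growth of vehicle-treated control cultures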; details: S. cerevisiae rad52 mutant growth inhibition, hits give high values
# Method in brief: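 Screen used a yeast mutant impaired in DNA repair. After compound exposure, growth was measured. Values reflect inhibition compared with vehicle-treated cells.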
# [2] = NCI Yeast Anticancer Drug Screen. Data for the wt1 strain (AID 149);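 also: 0% = growth of vehicle-treated wt1 cultures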; details: S. cerevisiae wt1 strain (SPY 50644) growth inhibition, hits give high values
# Method in brief: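 Measured: growth of wt1 yeast under compound versus vehicle treatment, reported as inhibition.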
# [3] = NCI Yeast Anticancer Drug Screen. Data for the rad50EPP+ strain (AID 151);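 also: 0% = growth of vehicle-treated control cultures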; details: S. cerevisiae rad50 mutant strain, hits give high values
# Method in brief: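 Exposing the rad50EPP+ strain to each compound, growth was compared with vehicle-only cultures to give inhibition.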
# [4] = NCI Yeast Anticancer Drug Screen. Data for the mgt1 strain (AID 153); details: S. cerevisiae mgt1 mutant growth inhibition, hits give high values
# Method in brief: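 Genetically defined yeast (mgt1) treated with compound; inhibition of growth expressed against vehicle-treated controls.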
# [5] = NCI Yeast Anticancer Drug Screen. Data for the rad50 strain (AID 155);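 also: 0% = growth of vehicle-only cultures of the same strain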; details: S. cerevisiae rad50 strain growth inhibition, hits give high values
# Method in brief: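 Growth of the mutant yeast was measured after compound exposure and referenced to vehicle-treated cultures.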
# [6] = NCI Yeast Anticancer Drug Screen. Data for the mec2-1 strain (AID 157); details: S. cerevisiae mec2-1 strain, hits give high values
# Method in brief: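 Readout is yeast growth inhibition, normalised to vehicle-treated controls, in the mec2-1 strain exposed to compound.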
# [7] = NCI Yeast Anticancer Drug Screen. Data for the rad14 strain (AID 159);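 also: 0% = growth of vehicle-treated control cultures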; details: S. cerevisiae rad14 strain growth inhibition, hits give high values
# Method in brief: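 Here, inhibition of yeast growth was measured after compound exposure, using a strain with a genetic defect in DNA damage repair and vehicle-treated cultures as the reference.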
# [8] = NCI Yeast Anticancer Drug Screen. Data for the sgs1 mgt1 strain (AID 161);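 also: 0% = growth of cultures given vehicle only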; details: S. cerevisiae sgs1 mgt1 strain, hits give high values
# Method in brief: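 Yeast cells carrying a defined DNA-repair defect were exposed to test compounds. Growth inhibition was measured relative to vehicle-treated controls.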
# [9] = NCI Yeast Anticancer Drug Screen. Data for the CLN2oe strain (AID 163);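 also: 0% = growth of vehicle-only control cultures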; details: S. cerevisiae CLN2oe strain, hits give high values
# Method in brief: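 Values reflect how much compound exposure reduced yeast growth, referenced to vehicle-exposed cells. Assay organism is a strain with a defined genetic change affecting cell-cycle control.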
# [10] = NCI Yeast Anticancer Drug Screen. Data for the cln2 rad14 strain (AID 165);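 also: 0% = growth equal to vehicle treated cultures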; details: S. cerevisiae cln2 rad14 strain, hits give high values
# Method in brief: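 Relative to vehicle controls, growth inhibition of compound-treated cln2 rad14 yeast was recorded.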
# [11] = NCI Yeast Anticancer Drug Screen. Data for the bub3 strain (AID 167); details: S. cerevisiae bub3 mutant strain, hits give high values
# Method in brief: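 Whole-cell yeast assay. The mutant strain was incubated with compounds, and growth inhibition was determined by comparison with vehicle-treated cells.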
# [12] = NCI Yeast Anticancer Drug Screen. Data for the wt2 strain (AID 169);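 also: 0% = growth of vehicle-treated yeast cultures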; details: S. cerevisiae wt2 strain growth inhibition, hits give high values
# Method in brief: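 Values express reduction in yeast growth under compound treatment, referenced to vehicle-treated cells.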
# [13] = NCI Yeast Anticancer Drug Screen. Data for the mlh1 strain (AID 171);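 also: 0% = growth of vehicle-treated control cultures of the same strain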; details: S. cerevisiae mlh1 strain growth inhibition, hits give high values
# Method in brief: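 Steps: expose the defined-mutant yeast strain to compound; expose a parallel culture to vehicle; measure growth; express compound effect as inhibition relative to the vehicle culture.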
# [14] = NCI Yeast Anticancer Drug Screen. Data for the mlh1 rad18 strain (AID 175); details: S. cerevisiae mlh1 rad18 strain growth inhibition, hits give high values
# Method in brief: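 Test agents were incubated with a yeast strain of defined genotype (DNA damage repair defect). Inhibition of growth was derived by comparison with vehicle-exposed cultures.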
# [15] = NCI Yeast Anticancer Drug Screen. Data for the rad18 strain (AID 177); details: S. cerevisiae rad18 mutant growth inhibition, hits give high values
# Method in brief: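 A genetically defined yeast mutant impaired in DNA damage repair was treated with test compounds, then its growth was measured against cultures receiving vehicle alone.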
# [16] = at 5.0 µM (retest, dose inferred, filed as 0.5)
# [17] = at 50.0 µM (retest, dose inferred, filed as 5.0)
smiles,measurement,setting,value
CC(C)c1ccc(NC(=S)NC(=O)c2ccccc2)cc1,growth inhibition,[1]; at 1.2 µM,-32%
same,growth inhibition,[1]; at 3.7 µM,-30%
same,growth inhibition,[1]; at 11.0 µM,-19%
same,growth inhibition,[1]; at 33.0 µM,12%
same,growth inhibition,[1]; at 100.0 µM,26%
same,growth inhibition,[2]; at 1.2 µM,-9%
same,growth inhibition,[2]; at 3.7 µM,-22%
same,growth inhibition,[2]; at 11.0 µM,4%
same,growth inhibition,[2]; at 33.0 µM,20%
same,growth inhibition,[2]; at 100.0 µM,41%
same,growth inhibition,[3]; at 1.2 µM,-2%
same,growth inhibition,[3]; at 3.7 µM,4%
same,growth inhibition,[3]; at 11.0 µM,47%
same,growth inhibition,[3]; at 33.0 µM,53%
same,growth inhibition,[3]; at 100.0 µM,58%
same,growth inhibition,[4]; at 1.2 µM,-27%
same,growth inhibition,[4]; at 3.7 µM,-23%
same,growth inhibition,[4]; at 11.0 µM,27%
same,growth inhibition,[4]; at 33.0 µM,52%
same,growth inhibition,[4]; at 100.0 µM,47%
same,growth inhibition,[5]; at 1.2 µM,-27%
same,growth inhibition,[5]; at 3.7 µM,-19%
same,growth inhibition,[5]; [16],10%
same,growth inhibition,[5]; at 11.0 µM,1%
same,growth inhibition,[5]; at 33.0 µM,31%
same,growth inhibition,[5]; [17],31%
same,growth inhibition,[5]; at 50.0 µM,52%
same,growth inhibition,[5]; at 100.0 µM,39%
same,growth inhibition,[6]; at 1.2 µM,-35%
same,growth inhibition,[6]; at 3.7 µM,-19%
same,growth inhibition,[6]; [16],0%
same,growth inhibition,[6]; at 11.0 µM,4%
same,growth inhibition,[6]; at 33.0 µM,23%
same,growth inhibition,[6]; [17],40%
same,growth inhibition,[6]; at 50.0 µM,42%
same,growth inhibition,[6]; at 100.0 µM,38%
same,growth inhibition,[7]; at 1.2 µM,-19%
same,growth inhibition,[7]; at 3.7 µM,0%
same,growth inhibition,[7]; at 11.0 µM,-3%
same,growth inhibition,[7]; at 33.0 µM,42%
same,growth inhibition,[7]; at 100.0 µM,30%
same,growth inhibition,[8]; [16],2%
same,growth inhibition,[8]; [17],69%
same,growth inhibition,[8]; at 50.0 µM,66.6%
same,growth inhibition,[9]; at 1.2 µM,-21%
same,growth inhibition,[9]; at 3.7 µM,-21%
same,growth inhibition,[9]; at 11.0 µM,-2%
same,growth inhibition,[9]; at 33.0 µM,56%
same,growth inhibition,[9]; at 100.0 µM,51%
same,growth inhibition,[10]; [16],17%
same,growth inhibition,[10]; [17],64%
same,growth inhibition,[10]; at 50.0 µM,40.9%
same,growth inhibition,[11]; at 1.2 µM,3%
same,growth inhibition,[11]; at 3.7 µM,41%
same,growth inhibition,[11]; [16],42%
same,growth inhibition,[11]; at 11.0 µM,78% (active)
same,growth inhibition,[11]; at 33.0 µM,86% (active)
same,growth inhibition,[11]; [17],87% (active)
same,growth inhibition,[11]; at 50.0 µM,76% (active)
same,growth inhibition,[11]; at 100.0 µM,80% (active)
same,growth inhibition,[12]; at 1.2 µM,-25%
same,growth inhibition,[12]; at 3.7 µM,-26%
same,growth inhibition,[12]; at 11.0 µM,-6%
same,growth inhibition,[12]; at 33.0 µM,46%
same,growth inhibition,[12]; at 100.0 µM,37%
same,growth inhibition,[13]; at 1.2 µM,-11%
same,growth inhibition,[13]; at 3.7 µM,2%
same,growth inhibition,[13]; at 11.0 µM,29%
same,growth inhibition,[13]; at 33.0 µM,60%
same,growth inhibition,[13]; at 100.0 µM,56%
same,growth inhibition,[14]; [16],5%
same,growth inhibition,[14]; [17],59%
same,growth inhibition,[14]; at 50.0 µM,34%
same,growth inhibition,[15]; at 1.2 µM,-28%
same,growth inhibition,[15]; at 3.7 µM,-28%
same,growth inhibition,[15]; at 11.0 µM,-17%
same,growth inhibition,[15]; at 33.0 µM,3%
same,growth inhibition,[15]; at 100.0 µM,26%

# From PubChem BioAssay (NCI)
